HCMV antiviral: inhibitors of human cytomegalovirus. HFF cells, HCMV-luciferase reporter, 72 h; hits give low values. activity change, negative = inhibition, % at 57.5 µM. hit rate 4.5% among 410,000; in the data active means activity change below about -60%; inconclusive means no clear call, values can overlap the other calls; inactive means above about -39%
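HFF cells seeded 16 h at 37C, treated with compounds, infected with luciferase-reporter HCMV at MOI 1 PFU/cell; luciferase read at 72 h post infection, normalized to buffer-only and Salinomycin controls.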
FMDV antiviral: blocks foot and mouth disease virus. hit rate 1.2% among 410,000. AID 1159524. FMDV antiviral cell-based qHTS. Potency, µM (top dose mostly 57.9 µM), without a hit: at the top dose activity change, negative = inhibition, hits mostly inhibitors; calls by dose curve; tested in HEK293T cells; further: read-out not given here; potency means the concentration at half of the fitted maximal effect; nearly all actives have a fitted effect of over 45% in size
LASV entry inh: Lassa virus entry inhibition; Lassa virus pseudotype entry inhibition, cell reporter; Potency, µM (titrated, usually from 37.9 µM), without a hit: at the top dose activity change, negative = inhibition, most hits filed as inhibitors; hit rate 1.2% among 300,000; AID 540256; calls by dose curve; tested in HEK293 cells; further: potency means the concentration at half of the fitted maximal effect; nearly all actives have a fitted effect of over 50% in size
HCV inhibitor: HCV inhibition; Huh7.5.1 HCVcc-Cre infection, luciferase reporter, 44 h; Potency, µM (titrated, usually from 41.8 µM), inactives show at the top dose activity change, negative = inhibition, most hits filed as inhibitors; hit rate 3.4% among 340,000; AID 651820; active means well fitted inhibition curve with a large enough effect; inconclusive means small, poorly fitted or top-dose-only effect, or another doubt; inactive means no such curve, though single readings can be large or run the other way; further: potency means the concentration at half of the fitted maximal effect
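Reporter virus HCVcc-Cre (~0.5 moi) infects cells exposed to compound; seeding density 1,000 cells/well with 4 h settling beforehand. Luminescence, 15 sec read, taken 44 h post-infection following a 15 min RT substrate incubation.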
Marburg entry inh: blocks Marburg virus binding to or entry into cells. AID 540276. hit rate 1.8% among 300,000. Potency, µM (top dose mostly 37.8 µM), without a hit: at the top dose activity change, negative = inhibition, hits mostly inhibitors. Marburg virus pseudotyped entry inhibition, cell reporter; calls by dose curve; tested in HEK293 cells; further: potency means the concentration at half of the fitted maximal effect
* = called active by the depositor; ? = inconclusive; . = not tested or not shown; [ ] = dose if it differs, or a comment. The list is not random: actives were taken first. Their share in the collection is about 7.9%. On the % scale 0 is the no-effect control and ±100 the full control effect.

SMILES	HCMV antiviral	FMDV antiviral	LASV entry inh	HCV inhibitor	Marburg entry inh
O=c1c(Cl)c(Cl)cnn1Cc1ccc(F)cc1	-99*	40µM*	21µM*	8.9µM*	?
CC(=O)Nc1ccc(C)cc1	-17	-25%	.	-14%	.
c1ccc2c(CNC3CCCCC3)c[nH]c2c1	-29	-27%	-5%	4%	?
Cc1ccc(S(=O)(=O)N(CC(=O)N/N=C/c2ccco2)c2cc(Cl)cc(Cl)c2)cc1	?	2%	?	-15%	16µM*
CCOC(=O)C1CCCN(S(=O)(=O)c2cc(-c3onc(C)c3C)ccc2OC)C1 (stereo unspecified)	-7	0%	?	.	.
COc1cc(COc2ccc3c(C)c(Cc4ccccc4)c(=O)oc3c2C)cc(OC)c1OC	26	?	-1%	6.3µM*	?
CCOC(=O)C1CCC(CN(Cc2c(Cl)cccc2Cl)S(=O)(=O)c2ccc(Cl)cc2)CC1 (stereo unspecified)	14	-13%	-13%[46.1 µM]	.	.
COc1ccc(CCNC(=O)Cn2cnc3scc(-c4ccccc4)c3c2=O)cc1OC	-102*	-18%	.	-19%	.
COc1cc2c(C(=O)N3CCOCC3)c(CSc3ccccc3)n(C)c2cc1Br	-9	?	?	10µM*	?
O=C(O)c1ccccc1NC(=O)N1c2ccccc2Sc2ccccc21	-5	9%	12%[46.1 µM]	.	.
COc1ccc(OC)c(C2c3c(oc4ccc(C)cc4c3=O)C(=O)N2CCCN(C)C)c1 (stereo unspecified)	?	10%	10%[46.1 µM]	.	.
COc1ccc(OC)c(NC(=O)C2CCCN(S(=O)(=O)c3ccc4[nH]c(=O)ccc4c3)C2)c1 (stereo unspecified)	?	-23%	-4%[46.1 µM]	.	.
c1ccc(OCCCc2nc(-c3ccccn3)no2)cc1	-106*	4%	3%	-7%	-9%
COc1cc(NC(=O)c2cc3c(C)nc4ccccc4c3o2)cc(OC)c1OC	-24	0%	.	?	-4%
CCOc1ccc(NC(=O)C(Cc2ccccc2)N2C(=O)c3cccc4cccc(c34)C2=O)cc1 (stereo unspecified)	-99*	-9%	?	?	?
O=C(c1ccccc1)c1ccc(N2CCN(C(=O)c3cccc(F)c3F)CC2)c(F)c1	-22	-67%	.	13µM*	.
CCOC(=O)c1cc(-c2ccc(OC)cc2)n(CCC(=O)NCCc2ccccc2)c1C	9	31%	-14%[46.1 µM]	.	.
Cc1ccc2nc(SCc3nc(-c4ccccc4C)no3)[nH]c2c1	-35	-24%	0%[46.1 µM]	.	-8%[46.1 µM]
CCOc1ccc(NC(=O)CSc2nc(-c3cccs3)cc(C(F)(F)F)c2C#N)cc1	5	-11%	-24%[46.1 µM]	.	0%[46.1 µM]
CN(CCc1ccccn1)C(=O)CCC1CCCN(C(=O)CN2CCCCCC2)C1 (stereo unspecified)	-22	-4%	18%[46.1 µM]	3%	2%[46.1 µM]
Cc1cccc(CN2C[C@]34CC[C@@H](C[C@@H]3S2(=O)=O)O4)c1	19	-9%	.	7.1µM*	.
O=C(CCc1ccccc1)N/N=C/c1cccc([N+](=O)[O-])c1	87	8%	.	1%	.
COC(=O)c1c(-c2cccc3ccccc23)csc1NC(=O)Cc1ccc(OC)c(OC)c1	?	?	11µM*	5.6µM*	?
COc1ccc(Nc2cc(C)nc(-n3nc(C)cc3C)n2)cc1Cl	-98*	-9%	?	.	.
Cc1nonc1NC(=O)CSc1nc(C2CCCCC2)nc2ccccc12	-88*	?	6%	?	?
SMILES	HCMV antiviral	FMDV antiviral	LASV entry inh	HCV inhibitor	Marburg entry inh
O=C(OCCOc1cccc(Cl)c1)c1cc(S(=O)(=O)N2CCOCC2)ccc1F	-7	-21%	20%	25µM*	8%
OCCN1CCOCCN(CCO)CCOCC1	-92*	-18%	21%	-2%	?
S=C(Nc1ccc(Cl)c(Cl)c1)NC1CCN(Cc2ccccc2)CC1	-78*	14µM*	?	14µM*	?
CCOc1cc(CNCCSc2nnnn2C)cc(Br)c1OCc1ccccc1	41	?	?	2.8µM*	?
O=S(=O)(NC1CCCC1)c1ccccc1Br	-97*	41%	.	19%	.
COc1ccc(C)cc1-n1c(SCC(=O)NCc2ccco2)nc2c([nH]c3ccccc32)c1=O	?	-21%	-13%[46.1 µM]	.	.
CCN(C(=O)C(C)N1C(=O)/C(=C/c2cccs2)SC1=S)C1CCS(=O)(=O)C1 (stereo unspecified)	-63*	-19%	.	-14%	.
Cc1c(C(=O)Nc2ccc(F)cc2F)oc2c1-c1nn(Cc3c(F)cccc3Cl)cc1CC2	-34	-20%	9%[46.1 µM]	.	.
CC(C)CON=C1C[C@@H](O)[C@@H](O)[C@@H]2[C@H]3C(=O)N(c4cccc(Oc5ccccc5)c4)C(=O)[C@@H]3CC[C@H]12	.	.	.	.	-1%[14.2 µM]
Cc1cc(C(=O)O)ccc1N/C=C1\CCCC(C)C1=O (stereo unspecified)	78	?	13µM*	0%	7.9µM*
CC(CC(C#N)(c1ccccc1)c1ccccc1)N(C)C (stereo unspecified)	12	-23%	.	2%	.
CC(C(=O)N(C)C1CCS(=O)(=O)C1)N1C(=O)/C(=C/c2cccs2)SC1=S (stereo unspecified)	-31	?	.	-17%	.
Cc1cccc(Nc2nc(-c3ccccc3)nc3ccccc23)c1	-32	-29%	-8%[46.1 µM]	.	.
Cc1c(C)c2ccc(OCc3ccc(C(=O)O)o3)c(C)c2oc1=O	-101*	18µM*	4.1µM*	19%	?
CCN1CCN(Cc2ccc(NC(=O)c3cc(NC(=O)c4cncc(-c5ccc(C#N)cc5)c4)cc(OC)c3)cc2C(F)(F)F)CC1	-99*	-22%	.	-13%[8.37 µM]	.
COc1cc(/C=C2\CCC(C)C3=C(c4cc(OC)c(OC)c(OC)c4)C(C#N)=C(N)OC32)cc(OC)c1OC (stereo unspecified)	54	?	11µM*	?	?
CSc1ccc(CCNC(=O)c2ccc(-n3c(C)cc4c3CCCC4)cc2)cc1	-98*	-19%	?	.	.
O=C(c1ccc2c(=O)n(Cc3ccccc3)c(=S)[nH]c2c1)N1CCCC1	?	-9%	-7%[46.1 µM]	-25%	?
Nc1ccn([C@@H]2O[C@H](CO)[C@@H](O)[C@@H]2O)c(=O)n1	-100*	-18%	?	?	?
Oc1c(Cl)cc(CN2CCOCC2)c2cccnc12	-99*	-25%	.	2.5µM*	.
Cc1ccc(C(=O)N/C(=C\c2ccc(Br)cc2)c2nc(=S)[nH][nH]2)cc1	-71*	.	?	26%	-15%
CCCCCCn1c(N)c(C(=O)NCCN2CCOCC2)c2nc3ccccc3nc21	-19	11µM*	?	?	?
